This is a sample that favours compounds with a hit; in the whole collection about 12% have one here.
BAZ2B block = blocks human BAZ2B; Potency, µM (top dose mostly 114 µM), for the others: top-dose activity change, negative = inhibition, usual class: inhibitors; AlphaScreen BAZ2B-H3K14Ac peptide displacement; hit rate 4.4% among 360,000; Q9UIF8; AID 504333; also: potency is read from the fitted curve at half-maximal effect; % is scaled to controls: 0 for no effect and ±100 for the full control effect; nearly all actives have a fitted effect of over 60% in size
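Inhibition is scored as reduced AlphaScreen emission. The BAZ2B/b-H3(5-23)K14Ac complex (50 nM each) in PBS pH 7.4, 0.01% Tween-20 meets compound (up to 110 uM) for 30 min at RT before bead addition.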
PLK1 PBD inh = inhibitors of human PLK1 polo-box domain binding | P53350 | Plk1 PBD binding of FITC phosphopeptide, fluorescence polarization | Potency, µM, for the others: max response, negative = inhibition, most hits filed as inhibitors | hit rate 2.8% among 360,000 | AID 720504; also: potency is read from the fitted curve at half-maximal effect; series mostly up to about 57 µM; % is scaled to controls: 0 for no effect and ±100 for the full control effect; nearly all actives have a fitted effect of over 65% in size
Target sequence (P53350 whole entry, looked up, the tested form may be a part): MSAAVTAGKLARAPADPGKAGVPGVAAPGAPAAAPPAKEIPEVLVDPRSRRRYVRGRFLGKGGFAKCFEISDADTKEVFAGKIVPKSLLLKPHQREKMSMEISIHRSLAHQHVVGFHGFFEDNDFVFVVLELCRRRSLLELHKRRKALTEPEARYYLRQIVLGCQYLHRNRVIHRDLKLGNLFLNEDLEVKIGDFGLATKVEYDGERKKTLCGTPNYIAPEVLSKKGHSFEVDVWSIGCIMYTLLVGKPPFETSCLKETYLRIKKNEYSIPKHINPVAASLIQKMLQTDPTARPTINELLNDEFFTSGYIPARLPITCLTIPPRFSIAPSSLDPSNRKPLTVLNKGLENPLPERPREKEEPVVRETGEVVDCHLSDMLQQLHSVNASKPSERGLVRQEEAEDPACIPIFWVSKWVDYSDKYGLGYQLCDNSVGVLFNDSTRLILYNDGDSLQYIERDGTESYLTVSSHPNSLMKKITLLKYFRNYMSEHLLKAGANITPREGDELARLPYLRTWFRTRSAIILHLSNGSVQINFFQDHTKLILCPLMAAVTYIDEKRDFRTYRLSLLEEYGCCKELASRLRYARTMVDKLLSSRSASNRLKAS
HP1b binding inh = inhibitors of HP1-beta chromodomain binding to methylated histone tails; AlphaScreen HP1-beta / biotin-H3K9me3 peptide binding; hit rate 0.56% among 390,000; Potency, µM (doses to about 114 µM), without a hit: at the top dose activity change, negative = inhibition, most hits filed as inhibitors; P83916; also: potency is read from the fitted curve at half-maximal effect; nearly all actives have a fitted effect of over 70% in size
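Compound inhibition of the preformed complex between 50 nM HP1-beta and 50 nM biotinylated H3K9me3 peptide was read by AlphaScreen. Buffer was PBS pH 7.4 with 0.01% Tween-20. Incubations ran 30 min at room temperature, with 10 ug/mL donor/acceptor beads.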
G9a block = G9a (human) methyltransferase inhibition | G9a H3K9 monomethylation, AlphaScreen, 2 h | Potency, µM (titrated, usually from 102 µM), without a hit: at the top dose activity, negative = inhibition, most hits filed as inhibitors | hit rate 8.8% among 350,000 | AID 504332; also: potency is read from the fitted curve at half-maximal effect; % is scaled to controls: 0 for no effect and ±100 for the full control effect; nearly all actives have a fitted effect of over 75% in size
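Compounds were preincubated with 20 nM G9a for 15 min, after which biotinylated H3K9 peptide (500 nM) and SAM (20 uM) started a 2 h room-temperature reaction. Monomethylated product was quantified by antibody-based AlphaScreen chemiluminescence.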
JMJD2A Tudor = JMJD2A Tudor domain (human) inhibition. O75164. AlphaScreen JMJD2A-Tudor / H3K4me3 peptide binding. hit rate 4.4% among 390,000. Potency, µM (doses to about 114 µM), for the others: at the top dose activity change, negative = inhibition, most hits filed as inhibitors. AID 504339; also: potency is read from the fitted curve at half-maximal effect; % is scaled to controls: 0 for no effect and ±100 for the full control effect; nearly all actives have a fitted effect of over 50% in size
PI5P4K alpha inh = inhibitors of human PI5P4K alpha. PI5P4Kalpha enzyme, ADP-Glo luminescence, 60 min; hits give low values. max response, %. AID 652105. P48426. hit rate 1.2% among 330,000; active = max response of -50% or lower; inconclusive = between -30% and -50%; inactive = -30% or higher; also: value at the top dose of about 77 µM; % is scaled to controls: 0 for no effect and ±100 for the full control effect
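Enzyme plus substrate dispensed, test compounds pinned in, then ATP (5 microM final) added. After 60 min at RT, ADP-Glo reagent 1 for 45 min and reagent 2 for 30 min preceded luminescence imaging.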
Numbers without * were called inactive; [ ] = another dose, or the depositor's remark. Unless noted, calls follow the shape of the dose curve; as a rule, active = well fitted curve in the direction sought with a large enough effect; inconclusive = small, poorly fitted or top-dose-only effect, or another doubt; inactive = no such curve, though single readings can be large; an effect the other way counts as inactive or inconclusive.

For O/C(=C\c1nc2ccccc2nc1/C=C(\O)c1ccccc1)c1ccccc1 the results were BAZ2B block 4.47µM*, PLK1 PBD inh inconclusive, HP1b binding inh -16.2%, G9a block inconclusive, JMJD2A Tudor inconclusive and PI5P4K alpha inh -6.2.
Cc1c(Cc2ccccc2)sc(N)c1C(N)=O was read as BAZ2B block -29.3% and G9a block 2µM*.
For CCCCN(C)C(=O)Cn1c(=O)oc2cc(S(=O)(=O)N3CC(C)CC(C)C3)ccc21 (configuration not stated) the results were BAZ2B block -5.9%, PLK1 PBD inh -6.7%, HP1b binding inh 33.4%, G9a block -1.5%, JMJD2A Tudor -8.1% and PI5P4K alpha inh 8.3.
Screening CCc1nnc(SCc2nc(-c3ccccc3F)oc2C)c2cc3sccc3n12 returned BAZ2B block -38.4%, HP1b binding inh 2.8%, G9a block -8.2%[59 µM] and JMJD2A Tudor -13.9%.
For COc1ncc2nc(-c3ccccc3)c(=O)n(-c3ccccc3)c2n1 the results were G9a block 4.0%[0.501 µM].
For CCOc1ccc(CNC(=O)C2CCN(c3nnc(C)c4c(C)n(-c5ccc(C)cc5)nc34)CC2)cc1 the results were BAZ2B block 56.2µM*, PLK1 PBD inh -8.7%, HP1b binding inh 26.2%, G9a block 22.4µM*, JMJD2A Tudor inconclusive and PI5P4K alpha inh -4.4.
`O=C(O)c1cc(O)c2c(c1)[C@@H]([C@H]1c3cc(C(=O)O)cc(O)c3C(=O)c3c(O[C@@H]4O[C@H](CO)[C@@H](O)[C@H](O)[C@H]4O)cccc31)c1cccc(OC3O[C@H](CO)[C@@H](O)[C@H](O)[C@H]3O)c1C2=O` (some centres not stated) gave BAZ2B block 0.794µM*, PLK1 PBD inh 0.844µM*, HP1b binding inh -75.9%, G9a block 1.26µM*, JMJD2A Tudor 0.316µM* and PI5P4K alpha inh -88.8*.
Screening Cc1cc(C)c(OCC(=O)N(Cc2ccc(N(C)C)cc2)Cc2ccco2)c(C)c1 returned BAZ2B block 8.91µM*, HP1b binding inh inconclusive, G9a block 12.6µM* and JMJD2A Tudor 20µM*.
For Cc1ccc(NC(=S)NNC(=O)CSc2nnc(-c3ccc(Cl)cc3)n2C2CCCCC2)cc1 the results were BAZ2B block -6.8%, PLK1 PBD inh -7.8%, HP1b binding inh -26.4%, G9a block -15.4%[59 µM], JMJD2A Tudor inconclusive and PI5P4K alpha inh -7.8.
CCc1cccc(NC(=O)COc2cc(=O)n(CC)c3ccccc23)c1 was read as BAZ2B block -1.4%, HP1b binding inh 30.1%, G9a block inconclusive and JMJD2A Tudor -20.2%.
`COc1cccc(C(=O)NCCS(=O)(=O)NC2CCCC2)c1` gave BAZ2B block 13.7%, PLK1 PBD inh -16.5%, HP1b binding inh 19.3%, G9a block 31.6µM*, JMJD2A Tudor -6.8% and PI5P4K alpha inh 0.5.
O=C(NC(=S)Nc1cc(-c2nc3ccccc3[nH]2)ccc1Cl)c1ccc2c(c1)OCO2 was read as BAZ2B block 1.0%, PLK1 PBD inh 23.8µM*, HP1b binding inh -19.0%, G9a block 44.7µM*, JMJD2A Tudor -13.7% and PI5P4K alpha inh -17.6.
COCCCNc1oc(-c2ccc(COc3ccc(Cl)cc3)o2)nc1C#N was read as BAZ2B block inconclusive, HP1b binding inh -27.8%, G9a block 8.91µM* and JMJD2A Tudor inconclusive.
`COc1ccc(CC(=O)NNS(=O)(=O)c2ccc(F)cc2)cc1` gave BAZ2B block -0.8%, PLK1 PBD inh -5.0%, HP1b binding inh 23.1%, G9a block inconclusive, JMJD2A Tudor -6.7% and PI5P4K alpha inh -3.5.
For CN(C)c1ccc(-c2cncnc2NCc2cccnc2)cc1 the results were G9a block 11.5%[0.501 µM].
For CCOc1ccc(Br)cc1CNCCN1CCOCC1 the results were BAZ2B block -6.1%, PLK1 PBD inh -3.0%, HP1b binding inh 18.4%, G9a block inconclusive, JMJD2A Tudor -25.3% and PI5P4K alpha inh 12.1.
`Cc1ccc2c(c1)c1c3n2CCNC3CCC1` (configuration not stated) gave BAZ2B block inconclusive, PLK1 PBD inh 3.5%, HP1b binding inh -7.6%, G9a block -17.3%[59 µM], JMJD2A Tudor inconclusive and PI5P4K alpha inh 16.3.
Screening Brc1ccc(C2Nc3cccc4cccc(c34)N2)cc1 returned PLK1 PBD inh -1.5%, HP1b binding inh inconclusive, JMJD2A Tudor inconclusive and PI5P4K alpha inh -1.8.
O=C(Cn1c(=O)nc(-c2ccccc2)c2ccccc21)NCc1ccc(F)cc1 was read as BAZ2B block -1.3%, HP1b binding inh 10.2%, G9a block 8.2%[59 µM] and JMJD2A Tudor -5.0%.
For COc1ccc(N2C(=O)CC(Nc3cccc(C(C)=O)c3)C2=O)cc1OC (configuration not stated) the results were BAZ2B block 4.1%, PLK1 PBD inh -4.6%, HP1b binding inh 48.6%, G9a block 17.8µM*, JMJD2A Tudor -6.0% and PI5P4K alpha inh -1.1.
Screening Cc1[nH]c2ccc(C(=O)NCCc3ccccc3Cl)cc2c1C returned BAZ2B block inconclusive, HP1b binding inh -5.6%, G9a block -9.3%[59 µM] and JMJD2A Tudor -34.1%.
For COCCCNC(=O)C1=CCN(S(=O)(=O)c2ccc(C)cc2)CC1 the results were BAZ2B block -12.4%[57.1 µM], PLK1 PBD inh -2.3%, HP1b binding inh 48.2%, G9a block 35.5µM*, JMJD2A Tudor -3.8% and PI5P4K alpha inh 1.1.
`CCCS(=O)(=O)c1nc(S(=O)(=O)c2ccc(C)cc2)c(NCc2ccccc2)s1` gave BAZ2B block -1.5%, HP1b binding inh 28.8%, G9a block -0.4%[59 µM] and JMJD2A Tudor -18.1%.
`COc1ccc(CNCc2cc(OC)ccc2OC)cc1` gave BAZ2B block 56.2µM*, PLK1 PBD inh 2.9%, HP1b binding inh -19.9%, G9a block 12.6µM*, JMJD2A Tudor 28.2µM* and PI5P4K alpha inh 0.4.
Screening COC(=O)c1c(C)[nH]c(C)c1C(=O)c1ccccc1Cc1ccccc1 returned PLK1 PBD inh -11.2%, HP1b binding inh -7.3%, G9a block 35.6%[12.7 µM], JMJD2A Tudor inconclusive and PI5P4K alpha inh 6.9.
For O=C1CC(NCC2CCCO2)C(=O)N1c1ccc(F)cc1 (configuration not stated) the results were BAZ2B block -8.1%, PLK1 PBD inh 2.3%, HP1b binding inh 23.6%, G9a block 50.1µM*, JMJD2A Tudor -17.9% and PI5P4K alpha inh 6.7.
Cc1cnc(NC2=NCCC2)s1 was read as BAZ2B block -32.0%, PLK1 PBD inh -2.9%, HP1b binding inh 4.8%, G9a block 11.2µM*, JMJD2A Tudor inconclusive and PI5P4K alpha inh -3.8.
For CCN(CCCNC(=O)c1nn(-c2ccc(OC)cc2)c(=O)c2c1c1ccccc1n2C)c1ccccc1 the results were HP1b binding inh 30.4%, G9a block -1.9%[59 µM] and JMJD2A Tudor -8.0%.

Compound activity as filed in PubChem.
